Laboratory results from ChEMBL document CHEMBL1157539, “Thousands of chemical starting points for antimalarial lead identification” (Nature, 2010).

Tested on: HepG2
Assay: GSK_TCMDC: Percent inhibition of human HepG2 cell line. Test compounds present at 10uM.
Format: functional

SMILES	Inhibition
COc1ccc2nccc(NC(=O)N3CCC(NCc4cc5ccccc5[nH]4)CC3)c2n1.O=C(O)C(=O)O	27%
CC(C)CNC(=S)N1CCCN(c2nc3ccc(Cl)cc3s2)CC1	28%
CC(C)(C)c1ccc(-c2ccccc2CNC(=O)c2cccc(O)c2)cc1	3%
COc1cc2c(OC)cccc2cc1CNCCCCCCNCc1cc2cccc(OC)c2cc1OC.CS(=O)(=O)O	59%
Cc1ccc(/C=C/C(=O)NCCCCCN2CCC(c3c[nH]c4ccccc34)CC2)cc1	36%
CCCCc1ccc(C(=O)NC2CCN(C[C@H](O)c3ccnc4ccc(OC)cc34)CC2)cc1	24%
CCC(CC)(Cc1ccccc1)NC(=O)[C@H](CC1CCCCC1)Nc1ccc(C#N)c2ccccc12.O=C(O)C(F)(F)F	4%
CC(C)(C)OC(=O)NCc1ccc(Nc2nnc(-c3cccc(C(=O)NCCC(c4ccccc4)c4ccccc4)c3)o2)cc1	0%
CCN(CC)CCN(Cc1ccc(-c2ccc(C(F)(F)F)cc2)cc1)C(=O)Cn1c(CCc2cccc(F)c2F)nc(=O)c2sccc21.O=C(O)C(O)C(O)C(=O)O	70%
CC(C)CNCc1ccc(-c2ccc(CN(CCCN3CCN(C)CC3)C(=O)CCC3CCCC3)cc2)cc1.O=C(O)C(F)(F)F	50%
O=S(=O)(Nc1cccc(CCN2CCC(N3CCCCC3)CC2)c1)c1ccc(Oc2ccccc2)nc1	8%
Oc1ccc(OCc2ccccn2)cc1	5%
Br.NCC(=O)NC12CC3CC(CC(C3)C1)C2	15%
O=C(N[C@H]1CCN(Cc2ccc(OC3CCN(Cc4ccccc4)CC3)c(Br)c2)C1)c1ccc(Cl)c(Cl)c1.O=C(O)C(F)(F)F	55%
Cc1c(Cl)cccc1S(=O)(=O)Nc1ccc(CCN2CCC(N)CC2)cc1.Cl	23%
Cl.N=C(Cc1ccc(Cl)cc1)NCCN1CCCCCC1	0%
Cc1nc(C)c(C2CCC(c3ccc(Cl)cc3)CC2)c(O)c1Cl (stereo unspecified)	37%
O=C(N[C@@H](Cc1ccccc1)CN1CCC(Oc2ccc(F)cc2)CC1)c1ccc(OCCCN2CCCCC2)cc1.O=C(O)C(F)(F)F	38%

SMILES	Inhibition
CC(C)(C)c1ccc2[nH]c(-c3ccc(/C=C/C(=O)NCc4cccc(C(F)(F)F)c4)cc3)nc2c1	31%
COc1ccc(-c2cccc(NC(=O)c3ccc(Cl)cc3)c2)cc1CN(C)CCN(C)C.O=C(O)C(F)(F)F	37%
O=[N+]([O-])c1cccc(C=NNc2nc(=Nc3ccccc3)[nH]c(=Nc3ccccc3)[nH]2)c1	10%
CCS(=O)(=O)O.Cc1cc(NC(=O)NC(=N)N)ccc1Cl	11%
C[C@@H](Oc1cc(-n2cnc3ccc(NC(=O)CCN4CCCCC4)cc32)sc1C(N)=O)c1ccccc1Cl	36%
O=C(O)C(F)(F)F.c1ccc2[nH]c(-c3ccc(-c4ccc(CN5CCN(CCN6CCOCC6)CC5)cc4)cc3)nc2c1	43%
CCN(CCCN1CCCCC1)c1cc(C)nc(Nc2ccc(Cl)c(C(F)(F)F)c2)n1.O=C(O)C(F)(F)F	43%
Cc1n[nH]c2ccc(-c3cc(OC[C@@H](N)Cc4ccccc4)cnc3-c3ccc(OCc4cccc(F)c4)cc3)cc12.O=C(O)C(F)(F)F	97%
Cc1cccc(OCC(=O)Nc2cccc(NC(=O)COc3cccc(C)c3)n2)c1	0%
Cc1ccc(-c2cc3nc4c(c(NCCCn5ccnc5)n3n2)CCC4)cc1	22%
O=C(/C=C/c1ccc(Cl)cc1)NCCCCCN1CCC(c2c[nH]c3ccccc23)CC1	42%
Cl.NOCCCOc1ccccc1	20%
N#Cc1cccc(NC(=O)c2cccc(S(=O)(=O)NC3CCN(CC4CCCCC4)C3)c2)c1.O=C(O)C(F)(F)F (stereo unspecified)	29%
N#Cc1ccc(C(=O)NC2CCN(CCCCCNC(=O)/C=C/c3ccc(Cl)c(Cl)c3)CC2)cc1	13%
CN(C)CCNC(=O)c1ccc2c(c1)n(C1CCN(S(=O)(=O)c3ccc(-c4ccccc4)cc3)CC1)c(=O)n2CC1CCCCC1	47%
N=C(N)c1ccc(Nc2nccc(Nc3nc(-c4ccccc4)cs3)n2)cc1.O=C(O)C(F)(F)F	13%
c1cncc(-c2cc(N3CCCCC3)nc(-c3ccncc3)n2)c1	18%
CN(C)c1ccc(-c2csc(C(=O)NCC3CCN(CC4CCCCC4)C3)c2)cc1.O=C(O)C(F)(F)F (stereo unspecified)	35%
